# Source: PubChem (NMMLSC)
# Rows were chosen to be rich in hits. Some 1.2% of all compounds tested hit in one or more screens of this group.
# RGS4-Gao reg: modulates binding of RGS4 to human Galphao. 220,000 compounds, 0.33% hits. binding response (% of control), % at 10 µM. Multiplexed bead flow cytometry; actives lie on both sides. AID 1415; in the data active = binding response below about 49% or above about 150%; inactive = in between;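 also: fluorescent Galphao activated with aluminum fluoride binding bead-coupled RGS4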
# Target sequence (P09471 whole entry, looked up): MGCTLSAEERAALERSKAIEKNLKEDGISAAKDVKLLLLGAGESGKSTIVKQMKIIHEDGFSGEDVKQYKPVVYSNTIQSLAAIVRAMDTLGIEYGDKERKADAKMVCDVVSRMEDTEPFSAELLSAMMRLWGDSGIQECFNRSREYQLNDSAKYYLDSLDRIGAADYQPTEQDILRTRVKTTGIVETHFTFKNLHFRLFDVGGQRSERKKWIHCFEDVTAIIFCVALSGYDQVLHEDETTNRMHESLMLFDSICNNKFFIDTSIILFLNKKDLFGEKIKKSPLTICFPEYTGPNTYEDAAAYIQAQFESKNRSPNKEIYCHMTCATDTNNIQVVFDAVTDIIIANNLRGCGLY
# RGS16-Gao HTS: RGS16-Galphao interaction regulator (human); 220,000 compounds, 0.38% hits; AID 1441; bead-based flow cytometry RGS16-Galphao binding, fluorescence; actives lie on both sides; binding response (% of control), % at 10 µM; O15492+P09471;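 also: Galphao activated by GDP with aluminum fluoride before binding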
# Target sequence (O15492 whole entry, looked up): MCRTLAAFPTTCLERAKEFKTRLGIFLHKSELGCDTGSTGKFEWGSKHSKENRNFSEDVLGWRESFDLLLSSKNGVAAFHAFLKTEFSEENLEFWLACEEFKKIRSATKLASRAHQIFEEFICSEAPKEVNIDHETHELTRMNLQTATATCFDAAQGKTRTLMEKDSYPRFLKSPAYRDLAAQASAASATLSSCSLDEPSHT
# Target sequence (P09471 whole entry, looked up): as the sequence (P09471 whole entry, looked up) above
# RGS8-Gao: modulates binding of RGS8 to human Galphao | P09471 | multiplexed bead flow cytometry; actives lie on both sides | response (percent of control binding), % at 10 µM | 220,000 compounds, 0.34% hits | AID 1423; in the data active = response below about 60% or above about 140%; inactive = in between;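 also: Galphao activated as the GDP aluminium fluoride complex binding bead-coupled RGS8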
# Avidin fluor: compound fluoresces at 488/530 nm on avidin beads | compound fluorescence 488/530 nm, flow cytometry; active compounds read high | fluorescence (KMESF) at 10 µM | 220,000 compounds, 0.38% hits; in the data active = fluorescence above about 47
# GSH fluor: compound fluoresces at 488/530 nm on GSH beads. 190,000 compounds, 0.25% hits. fluorescence (KMESF) at 10 µM. GSH beads flow cytometry, compound fluorescence 488/530 nm; active compounds read high. AID 1776; in the data active = fluorescence above about 89;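 also: glutathione beads carrying GST-tagged Bcl family fusion proteins plus one bare bead set; values are compound well signal with DMSO vehicle wells as background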
# RGS7-Gao reg: modulates binding of RGS7 to human Galphao. binding response (% of control), % at 10 µM. Multiplexed bead flow cytometry; actives lie on both sides. P09471. AID 1439. 220,000 compounds, 0.35% hits; in the data active = binding response below about 49% or above about 150%; inconclusive = no clear call, values can overlap the other calls; inactive = in between;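 also: fluorescent Galphao held in activated GDP-AlF4 state binding bead-coupled RGS7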
# RGS-Gao: regulators of human RGS4-Galphao interaction | RGS4–Galpha-o binding response, % at 10 µM | multiplexed bead flow cytometry, RGS–Galpha-o binding | shares compounds with RGS16-Gao HTS | 1,600 compounds, 99% hits | AID 1504;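 also: fluorescently labeled Galpha-o bound to GDP with aluminium fluoride binding biotinylated RGS beads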
# Biotin-avidin: biotin-avidin bead binding disruption counter-screen; AID 1783; inhibition, % at 10 µM; 1,700 tested, under 10 active; streptavidin beads, fluorescein-biotin binding, flow cytometry; shares compounds with RGS16-Gao HTS;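 active = inhibition above 50%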;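 also: median green fluorescence of gated singlet beads compared with DMSO control wells; 0% = DMSO wells and 100% = complete loss of bead fluorescence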
# RGS8-Gao confirm: RGS8-Galphao interaction regulation, single point confirmation; bead-based flow cytometry RGS8-Galphao binding, fluorescence; actives lie on both sides; binding response (% of control), % at 10 µM; shares compounds with RGS16-Gao HTS; 1,700 compounds, 3% hits; in the data active = binding response below about 72% or above about 130%; inactive = in between;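 also: Galphao activated as GDP AlF4 complex before binding bead RGS8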
# RGS7-Gao confirm: confirmation of regulators of human RGS7-Galphao interaction. response (percent of control binding), % at 10 µM. 1,700 compounds, 7.8% hits. bead-based flow cytometry RGS7-Galphao binding; actives lie on both sides. shares compounds with RGS16-Gao HTS. AID 1837; in the data active = response below about 75% or above about 130%; inactive = in between;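 also: fluorescent Galphao activated with GDP and aluminum fluoride binding bead-coupled RGS7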
# RGS16-Gao single: confirmation of regulators of human RGS16-Galphao interaction; 1,700 compounds, 4% hits; bead-based flow cytometry, RGS16-Galphao binding; actives lie on both sides; shares compounds with RGS16-Gao HTS; response (% of control binding), % at 10 µM; in the data active = response below about 74% or above about 130%; inactive = in between;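 also: Galphao activated as the GDP aluminium fluoride complex binding bead-coupled RGS16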
# RGS4-Gao confirm: RGS4-Galphao interaction regulation, single point confirmation; shares compounds with RGS16-Gao HTS; RGS4-Galphao binding, multiplexed bead flow cytometry; actives lie on both sides; binding response (% of control), % at 10 µM; 1,700 compounds, 4% hits; in the data active = binding response below about 74% or above about 130%; inactive = in between
# RGS19-Gao single: confirmation of regulators of human RGS19-Galphao interaction; response (percent of control binding), % at 10 µM; bead-based flow cytometry RGS19-Galphao binding; actives lie on both sides; AID 1841; shares compounds with RGS16-Gao HTS; 1,700 compounds, 5% hits; in the data active = response below about 50% or above about 160%; inactive = in between;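 also: 100% = no compound control and 0% = blank background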
# * hit, by the source's call; ? = inconclusive; · = no result given; [ ] = another dose, or the depositor's remark. Unless noted, no rule for the calls is given here.
SMILES,RGS4-Gao reg,RGS16-Gao HTS,RGS8-Gao,Avidin fluor,GSH fluor,RGS7-Gao reg,Biotin-avidin,RGS8-Gao confirm,RGS7-Gao confirm,RGS16-Gao single,RGS4-Gao confirm,RGS19-Gao single,others
CN(C)CCCNC(=O)c1ccc(/C=N/O)nc1,6.1*,9.7*,12*,0,13,-11*,-1,102,105,101,102,99,
O=C(COC(=O)c1c(F)cccc1F)c1ccc[nH]1,87,87,93,5,·,?,·,·,·,·,·,·,
COc1ccc(NC(=O)NCCCN2CCN(c3ccccc3F)CC2)cc1,12*,8.9*,22*,0,·,?,2,112,114,111,113,104,
O=C(NC1CCCCCCC1)C1CCN(S(=O)(=O)N2CCCC2)CC1,58,55,59*,6,25,52,-1,97,93,96,97,83,RGS-Gao=58*
Cc1nn(-c2ccccc2)c(Cl)c1/C=N/Nc1nc2ccccc2n1C,96,98,98,10,20,100,·,·,·,·,·,·,
O=C1/C(=C\c2ccc(O)c(O)c2)N=C2CCCCCN12,85,84,95,6,·,?,·,·,·,·,·,·,
CC(/C=C/c1ccco1)=N\NC(=O)COc1ccc(C)c(C)c1,101,95,98,12,12,95,·,·,·,·,·,·,
O=C1CNC(=S)N1CCOc1ccccc1,95,99,99,7,·,?,·,·,·,·,·,·,
O=C(NCC(=O)N(Cc1ccccc1)C(C(=O)NC1CCCC1)c1ccco1)c1ccco1 (stereo unspecified),95,104,99,12,29,97,·,·,·,·,·,·,
Cc1cc(Cl)ccc1OCc1cn2cccnc2n1,98,97,100,8,16,99,·,·,·,·,·,·,
Cc1c(Cl)cccc1NC(=O)C1Cc2ccccc2CN1C(=O)c1ccccc1 (stereo unspecified),99,96,99,14,19,97,·,·,·,·,·,·,
Cc1ccc(-c2nc3ccccc3nc2NN)cc1,102,101,99,7,·,?,·,·,·,·,·,·,
Cc1ccc(C)c(-n2c(-c3csc(C)c3C)n[nH]c2=S)c1,99,94,95,3,7,101,·,·,·,·,·,·,
C#CCNC(=O)C1=C[C@@H](C(C)(C)C)C[C@@H](OCc2ccc(CO)cc2)O1,30*,17*,22*,0,19,21*,0,100,103,101,101,97,
Cc1ccccc1C(=O)NCC(=O)O,98,92,100,9,10,102,·,·,·,·,·,·,
COc1ccccc1NC(=O)Nc1ccnn1Cc1cccs1,-59*,-55*,6.0*,-5,31,-20*,0,98,94,97,98,94,
O=C(CCC(=O)Nc1ccc(Cl)cc1Cl)NNC(=O)Nc1ccccc1,101,99,99,9,19,?,·,·,·,·,·,·,
CCOC(=O)c1ccc(NC(=O)c2ccc(CN3CCOCC3)cc2)cc1,107,104,104,23,10,104,·,·,·,·,·,·,
O=S(=O)(N1CCCCC1)N1CCN(c2ccccc2F)CC1,105,119,104,70*,15,156*[activator],12,104,108,107,108,93,RGS-Gao=105*
COc1ccc(NC(=O)C2CC(=O)OC2c2ccccc2)cc1 (stereo unspecified),96,24*,90,7,10,99,0,104,103,104,103,102,RGS-Gao=96*
COc1ccc(CN2CCN(S(=O)(=O)c3ccc(F)cc3)CC2)c(OC)c1OC,84,99,101,9,56,99,·,·,·,·,·,·,
O=C(CCC(=O)Nc1ccc(Cl)cc1Cl)NNC(=O)[C@@H]1CCCC[C@@H]1C(=O)O,108,185*[activator],128,5,11,107,1,101,105,103,103,101,RGS-Gao=108*
C=CCn1c(CCNC(=O)c2cccs2)nnc1SCC(=O)Nc1cccc(F)c1,99,102,100,11,17,100,·,·,·,·,·,·,
COc1ccc2c(c1)c1ncn(CCCN3CCOCC3)c(=O)c1n2C,101,110,106,7,16,102,·,·,·,·,·,·,
C/C(=N/NC(=O)CNC(=O)Cc1ccccc1)c1ccc(Cl)cc1,103,98,102,8,·,?,·,·,·,·,·,·,
SMILES,RGS4-Gao reg,RGS16-Gao HTS,RGS8-Gao,Avidin fluor,GSH fluor,RGS7-Gao reg,Biotin-avidin,RGS8-Gao confirm,RGS7-Gao confirm,RGS16-Gao single,RGS4-Gao confirm,RGS19-Gao single,others
O=C(CSc1nncn1-c1ccccc1)NC1CCCc2ccccc21 (stereo unspecified),92,23*,69,0,11,94,-2,101,95,100,99,79,RGS-Gao=92*
Nc1ccc2oc(-c3ccccc3Cl)cc(=O)c2c1O,184*[activator],110,107,89*,18,167*[activator],0,102,111,104,107,95,
Cc1ccc(NC(=S)N(Cc2ccccc2)C(C)C)cc1,27*,37,67,1,·,?,0,104,106,105,106,109,
Cc1ccc(-c2nc(CN(C)C3CCOC3)c(C)o2)s1 (stereo unspecified),93,97,102,11,16,95,·,·,·,·,·,·,
O=C(c1ccccc1Cl)N(Cc1ccc(Br)cc1)N1C(=O)CCC1=O,102,80,97,6,23,96,·,·,·,·,·,·,
O=C(NCCCN1CCCC1)c1cccc(N2CCCC2=O)c1,18*,1,10*,1,25,7.6*,-1,100,105,100,107,98,
